The campaign covered roughly 16,000 compounds. About 5,100 (32%) were called active. Not shown: some 25% with an inconclusive outcome. Some of the results follow. Values without a mark were called inactive. The call rests on the fitted dose curve; in most records, active means well fitted curve in the direction sought with a large enough effect; inconclusive means small, poorly fitted or top-dose-only effect, or effect the other way; inactive means no such curve, though single readings can be large or run the other way.

As a reminder, the AC50 is the midpoint of the concentration-response curve, whichever way the signal moves.
On the % scale 0 is the no-effect control and ±100 the full control effect.

In the experiment the target is Cytochrome P450 3A4 (Homo sapiens) (UniProt P08684). The experiment in a line: Cytochrome panel assay with activity outcomes. Particulars: recombinant CYP, pro-luciferin dealkylation, luminescence, p450-cyp3a4; series mostly up to 57.1 µM.
Chain of Cytochrome P450 3A4 (Homo sapiens) (P08684 whole entry, looked up): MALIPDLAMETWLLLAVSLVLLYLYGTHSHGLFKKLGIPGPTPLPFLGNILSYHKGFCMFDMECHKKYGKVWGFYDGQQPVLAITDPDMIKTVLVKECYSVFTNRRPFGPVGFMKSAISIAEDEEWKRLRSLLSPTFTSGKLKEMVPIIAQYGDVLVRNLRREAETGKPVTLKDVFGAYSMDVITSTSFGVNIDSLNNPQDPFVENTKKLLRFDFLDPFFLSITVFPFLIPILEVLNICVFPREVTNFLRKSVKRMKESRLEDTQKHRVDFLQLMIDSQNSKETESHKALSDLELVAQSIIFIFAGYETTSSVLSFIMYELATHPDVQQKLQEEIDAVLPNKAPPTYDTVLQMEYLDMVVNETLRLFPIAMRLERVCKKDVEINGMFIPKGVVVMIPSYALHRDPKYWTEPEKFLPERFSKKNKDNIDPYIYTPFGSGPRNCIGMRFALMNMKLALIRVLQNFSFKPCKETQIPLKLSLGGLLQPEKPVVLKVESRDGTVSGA
Regarding `O=C(O)C1C2CCC(C2)C1C(=O)NCc1ccco1` (configuration not stated), the AC50 entry was “inactive”.
Still for that read-out and setting: then `CCN1CCN(C(=O)CCc2nc3ccccc3c(=O)[nH]2)CC1`, with “inactive”.
Same read-out and setting: then `O=C1NC(O)=NC1(c1ccccc1)c1ccccc1`, with “inactive”; and `COc1ccccc1-c1nc(NCc2cnc(C)cn2)c2ccccc2n1`, with 15.8 µM (active).
Same read-out and setting: with `Cc1cccc(OCCCC(=O)Nc2ccccc2C(F)(F)F)c1` the figure was 14.1 µM (active); with `Cc1csc(NC(=O)Cc2c[nH]c3ccccc23)n1`, 35.5 µM (active); with `Cc1noc(C)c1C(=O)N1CCC2(CCN(C(=O)NC(C)C)CC2)CC1`, “inactive”.
In the case of `O=C(c1cccs1)N1CCN(C(=O)C(c2ccccc2)c2ccccc2)CC1`, the AC50 result was “inactive”.
The same measure, in the same setting: with `CC(C)(C)NC(=O)C(=O)N/N=C/c1ccc(Br)cc1` the entry was “inactive”.
In the case of `CC(=O)OCC(=O)[C@@]1(O)CC[C@@H]2[C@H]3CCC4=CC(=O)CC[C@]4(C)[C@]3(F)[C@@H](O)C[C@@]21C`, the AC50 entry was “inactive”.
For `COc1ccccc1OCCOc1ccc(/C=C2/C(=N)N3OC(C)=CC3=NC2=O)cc1OC`, the AC50 result is “inactive”.
For `Cn1cccc1C(=O)N1CCC[C@@]2(CCN(Cc3cc(C(F)(F)F)cc(C(F)(F)F)c3)C2)C1`, the concentration at half-maximal activity (AC50) is 15.8 µM (active).
The same measure, in the same setting: then `O=C(Cc1cccs1)N/N=C/C(Br)=C/c1ccccc1`, with “inactive”; and `CN(C)c1ccc(-c2ccc3ncnc(-n4ccnc4)c3c2)cc1`, with 1 µM (active).
As to `O=C(O)[C@@H]1[C@@H](C(=O)Nc2ccccc2)[C@@H]2C=C[C@@H]1O2`, the activity, negative = inhibition was -5.39% [at 11.4 µM].
As for `Cc1ccc2nc(-c3ccc(NC(=O)Cc4cccs4)cc3)[nH]c2c1`, the activity, negative = inhibition was -7.46% [at 2.29 µM].
For `O=C(c1cccc(F)c1)N1CCC[C@@]2(CCN(c3ccccc3)C2)C1`, the concentration at half-maximal activity (AC50) was 6.31 µM (active).
Same read-out and setting: then `CCC/C=C(\CCC)C(NC(=O)Oc1ccc(F)cc1)c1ccc(C(=O)OC)cc1` (configuration not stated), with “inactive”; and `O=C(CNc1cccc(Cl)c1)c1ccc(Cl)cc1`, with “inactive”.
On to `COCCN1CN=C(Nc2nc3ccccc3s2)NC1`, for which the AC50 result is “inactive”.
As for `COc1ccccc1CNS(=O)(=O)c1ccc2[nH]cc(C(=O)O)c(=O)c2c1`, the AC50 result is “inactive”.
On the same count and under the same terms, with `N#Cc1cccc(-c2nc(N3CCNCC3)c3ccccc3n2)c1` the figure was 31.6 µM (active); with `O=C(O)[C@@H]1CCCNC1`, “inactive”; with `COc1ccc(C(=O)O/N=C/c2ccc(S(=O)c3ccc(Cl)cc3)nc2)cc1` (configuration not stated), “inactive”.
Turning to `O=C(CCl)Nc1ccc(Oc2cnc3ccccc3n2)cc1`, the AC50 is 14.1 µM (active).
The same measure, in the same setting: then `NCCCCNCCCN`, with “inactive”.
For the compound `CC1(C)Cc2c(ccc3ccccc23)C(=O)N1`, the AC50 result was “inactive”.
In the case of `Cc1cc(C)c(C#N)c(SCc2cc3c(cc2Cl)OCO3)n1`, the AC50 was 3.98 µM (active).
Consider `CC1(C)CCCN(C(=O)N2c3ccccc3Sc3ccccc32)C1`, for which the activity, negative = inhibition was -13% [at 2.29 µM].
On to `CC(=O)OC[C@@H]1O[C@@H](O/N=C2/C[C@@H](O)[C@@H](O)[C@@H]3[C@@H]4C(=O)N(c5cccc(Oc6ccccc6)c5)C(=O)[C@H]4CC[C@@H]23)[C@H](OC(C)=O)[C@H](OC(C)=O)[C@@H]1OC(C)=O`, for which the activity, negative = inhibition is -35.5% [at 11.4 µM].
Consider `O=C(Nc1ccccc1)OCc1cc(-c2ccc(Cl)cc2)on1`, for which the activity, negative = inhibition was 3.33% [at 2.29 µM].
Turning to `CCOC(=O)c1c(C(C)(C)C)oc2ccc(O)cc12`, the AC50 result is “inactive”.
Take `COc1ccc(-c2csc(N3C(=N)SCC3=O)n2)cc1`: the AC50 result was “inactive”.
Still for that read-out and setting: then `CCC(=O)N[C@@H]1CCc2cccc(OC)c2C1`, with “inactive”.
`Cc1cccc(NC(=O)c2cccc(N3C(=O)C4C5CCC(C5)C4C3=O)c2)c1C` (configuration not stated): the half-maximal activity concentration (AC50) was 11.2 µM (active).
Same read-out and setting: with `Cc1cccc(CNc2ncncc2-c2cccc(NS(C)(=O)=O)c2)c1` the figure was 0.158 µM (active); with `O=C(Cn1nnc(-c2ccccc2)n1)OCc1ccccc1`, “inactive”.
On the same count and under the same terms, with `CS(=O)(=O)Nc1cccc(-c2ccc3ncnc(NCc4cccs4)c3c2)c1` the figure was 3.16 µM (active); with `O=C(CCN1C(=O)c2ccccc2C1=O)Oc1ccc2ccccc2c1`, “inactive”; with `COCCn1c(=O)c(-c2cc(F)cc(F)c2)nc2cnc(Oc3cccc(Cl)c3)nc21`, 10 µM (active).
The same measure, in the same setting: with `Cc1cccc(C)c1NC(=O)CSc1nc(C)c(CC(=O)c2ccc(Br)cc2)c(C)c1C#N` the figure was 5.01 µM (active).
Consider `COc1ccc(N(C)C(=O)c2ccc3nc(-c4ccccc4)c(-c4ccccc4)nc3c2)cc1`, for which the AC50 was 7.94 µM (active).
As for `COc1ccc(-c2cc(C(F)(F)F)n3nc(C(=O)N4CCCCC4)cc3n2)cc1`, the half-maximal activity concentration (AC50) was 14.1 µM (active).
Take `Cc1ccc(/C=C/c2nnc(-c3cccs3)o2)cc1`: the activity, negative = inhibition was 6.75% [at 2.29 µM].
Same read-out and setting: then `CCOC(=O)c1c2ccc(OCC(=O)N/N=C/c3ccc(Cl)cc3)cc2n2ccccc12`, with -26.7% [at 2.29 µM]; and `O=C(O)c1ccc(Sc2nnnn2-c2ccccc2)c([N+](=O)[O-])c1`, with -2.88% [at 11.4 µM].
Regarding `O=c1[nH]c(=O)n([C@@H]2C[C@H](O)[C@H](CO)O2)cc1C(F)(F)F`, the AC50 result was “inactive”.
For the compound `Cc1cccc(N2CCN(CC(=O)Nc3ccc(-n4cnnn4)cc3)CC2)c1C`, the AC50 entry is “inactive”.
Take `Cc1ccc(OCC(O)CNC(=O)c2ccccc2C(=O)O)cc1` (configuration not stated): the AC50 is 28.2 µM (active).
For the compound `CCc1nnc(NC(=O)CSc2nc3cc4c(cc3cc2C)OCCO4)s1`, the half-maximal activity concentration (AC50) was 14.1 µM (active).
For `Cc1cc([N+](=O)[O-])c(C)c(Br)c1C`, the activity, negative = inhibition is -7.05% [at 11.4 µM].
In the case of `Cc1ccc(NC(=O)Nc2nc(-c3ccc(C)s3)cs2)cc1`, the activity, negative = inhibition is -0.444% [at 2.29 µM].
As to `S=c1nc(-c2ccccc2)oc2c1CCCC2`, the AC50 result is “inactive”.
Still for that read-out and setting: with `CCC1CCCCN1CCn1c(=S)[nH]c2cc(OC)c(OC)cc2c1=O` (configuration not stated) the figure was 14.1 µM (active); with `CC[N+](CC)(CC)CC(=O)Nc1c(C)cccc1C`, “inactive”.
On the same count and under the same terms, with `Cc1cc(C)cc(Oc2nn[nH]n2)c1` the entry was “inactive”; with `CN1CCN(NC(=O)c2ccccc2F)CC1`, “inactive”.

The record behind these values is PubChem BioAssay AID1851 (National Center for Advancing Translational Sciences (NCATS), 2009).
